Source: PubChem BioAssay
Active and inactive are the calls of the source.

Assays:
[1] = E. coli DRC41 culture turbidity changes, primary screen, E. coli filamentation inducer project, strain DRC41, OD650, 48 h (AID 1152);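 further: E. coli MC1000 strain DRC41 lacking acrAB efflux pump and sulA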; conditions: E. coli DRC41 (acrAB sulA), higher = more signal, called active from +8 up or from −8 down
[2] = small-molecule binders of probe aLefty1, primary screen, biochemical, small-molecule microarray, 635/667 nm fluorescence (AID 1153); conditions: higher = more signal;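 further: score merges spot fluorescence with signal-to-noise ratio from the scanned slide images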
[3] = PSAC antagonists in infected red cells, primary screen, cell-based, P. falciparum Indochina, OD700, 1 h (AID 1154); conditions: P. falciparum Indochina infected RBC osmotic lysis, higher = more signal, called active from +8 up or from −8 down
[4] = PSAC antagonists in infected red cells, primary screen, cell-based, P. falciparum Indochina, OD700, 2 h (AID 1155);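 further: lysis reports solute entry through the parasite surface anion channel PSAC; channel blockers reduce lysis of infected cells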; conditions: P. falciparum Indochina infected erythrocytes, osmotic lysis OD700; higher = more signal, called active from +8 up or from −8 down
[5] = osmotic lysis modulators in infected erythrocytes, primary screen, PSAC antagonist project, cell-based, P. falciparum Indochina, OD700, 3 h (AID 1156); conditions: higher = more signal, called active from +8 up or from −8 down
[6] = PSAC antagonists in infected red cells, primary screen, cell-based, P. falciparum Indochina, OD700, 18 h (AID 1157); conditions: P. falciparum Indochina infected erythrocytes, osmotic lysis OD700, 18 h; higher = more signal, called active from +8 up or from −8 down
[7] = modulators of S6 phosphorylation in cells, primary screen, cell-based, A549, cytoblot, luminescence, serum-stimulated (AID 1158); conditions: A549 phospho-S6 cytoblot, 5 h, higher = more signal;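 further: serum-stimulated A549 lung adenocarcinoma cells; signal is phosphorylated S6 detected by cytoblot immunostaining with HRP secondary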
[8] = target: NADPH oxidase 2 (Homo sapiens) (UniProt P04839); assay: NOX2-dependent H2O2 signal modulators, primary screen, NOX inhibitor project, cell-based, HEK293-NOX2, PMA-stimulated, Amplex Red fluorescence (AID 1159); conditions: 45 min, higher = more signal, called active from +8 up or from −8 down; further: test concentration not given here
Sequence of NADPH oxidase 2 (Homo sapiens) (P04839 whole entry, looked up): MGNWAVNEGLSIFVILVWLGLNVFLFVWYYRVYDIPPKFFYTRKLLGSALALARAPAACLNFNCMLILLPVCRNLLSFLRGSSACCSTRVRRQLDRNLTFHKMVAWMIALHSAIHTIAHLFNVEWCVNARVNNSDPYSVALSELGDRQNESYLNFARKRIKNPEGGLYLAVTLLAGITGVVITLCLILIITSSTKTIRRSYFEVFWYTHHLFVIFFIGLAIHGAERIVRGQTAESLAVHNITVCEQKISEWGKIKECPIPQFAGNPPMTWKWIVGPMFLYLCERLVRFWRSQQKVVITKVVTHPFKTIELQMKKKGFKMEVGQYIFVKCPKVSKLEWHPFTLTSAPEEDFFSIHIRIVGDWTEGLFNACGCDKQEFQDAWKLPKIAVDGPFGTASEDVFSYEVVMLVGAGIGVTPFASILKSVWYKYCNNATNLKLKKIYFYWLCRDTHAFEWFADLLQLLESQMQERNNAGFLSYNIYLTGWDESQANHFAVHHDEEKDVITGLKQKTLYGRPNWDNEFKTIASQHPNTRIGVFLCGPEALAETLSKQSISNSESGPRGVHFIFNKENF

[9] = target: NADPH oxidase 4 (Homo sapiens) (UniProt Q9NPH5); assay: NOX4-dependent H2O2 signal modulators, primary screen, NOX inhibitor project, cell-based, HEK293-NOX4, tetracycline-induced, Amplex Red fluorescence (AID 1160); conditions: 45 min, higher = more signal, called active from +8 up or from −8 down
Sequence of NADPH oxidase 4 (Homo sapiens) (Q9NPH5 whole entry, looked up): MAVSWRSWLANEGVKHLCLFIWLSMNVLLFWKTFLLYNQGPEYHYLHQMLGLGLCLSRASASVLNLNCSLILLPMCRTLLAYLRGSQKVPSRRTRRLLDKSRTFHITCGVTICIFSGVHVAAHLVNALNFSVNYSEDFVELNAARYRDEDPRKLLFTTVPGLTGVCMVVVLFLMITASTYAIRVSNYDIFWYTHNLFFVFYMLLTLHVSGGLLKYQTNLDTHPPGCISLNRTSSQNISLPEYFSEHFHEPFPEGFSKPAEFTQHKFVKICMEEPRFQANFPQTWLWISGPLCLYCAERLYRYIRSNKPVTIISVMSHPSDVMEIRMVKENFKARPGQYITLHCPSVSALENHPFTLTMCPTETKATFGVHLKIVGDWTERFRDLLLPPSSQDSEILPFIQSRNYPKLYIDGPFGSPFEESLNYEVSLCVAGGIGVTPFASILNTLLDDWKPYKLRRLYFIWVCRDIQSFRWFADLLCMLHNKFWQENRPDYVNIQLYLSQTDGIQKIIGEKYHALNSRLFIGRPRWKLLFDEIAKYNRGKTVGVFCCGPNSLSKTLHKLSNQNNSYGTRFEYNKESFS

[10] = target: NADPH oxidase 5 (Homo sapiens) (UniProt Q96PH1); assay: NOX5-dependent H2O2 signal modulators, primary screen, NOX inhibitor project, cell-based, HEK293-NOX5, Amplex Red fluorescence (AID 1161); conditions: HEK293-NOX5, ionomycin, 45 min, higher = more signal
Sequence of NADPH oxidase 5 (Homo sapiens) (Q96PH1 whole entry, looked up): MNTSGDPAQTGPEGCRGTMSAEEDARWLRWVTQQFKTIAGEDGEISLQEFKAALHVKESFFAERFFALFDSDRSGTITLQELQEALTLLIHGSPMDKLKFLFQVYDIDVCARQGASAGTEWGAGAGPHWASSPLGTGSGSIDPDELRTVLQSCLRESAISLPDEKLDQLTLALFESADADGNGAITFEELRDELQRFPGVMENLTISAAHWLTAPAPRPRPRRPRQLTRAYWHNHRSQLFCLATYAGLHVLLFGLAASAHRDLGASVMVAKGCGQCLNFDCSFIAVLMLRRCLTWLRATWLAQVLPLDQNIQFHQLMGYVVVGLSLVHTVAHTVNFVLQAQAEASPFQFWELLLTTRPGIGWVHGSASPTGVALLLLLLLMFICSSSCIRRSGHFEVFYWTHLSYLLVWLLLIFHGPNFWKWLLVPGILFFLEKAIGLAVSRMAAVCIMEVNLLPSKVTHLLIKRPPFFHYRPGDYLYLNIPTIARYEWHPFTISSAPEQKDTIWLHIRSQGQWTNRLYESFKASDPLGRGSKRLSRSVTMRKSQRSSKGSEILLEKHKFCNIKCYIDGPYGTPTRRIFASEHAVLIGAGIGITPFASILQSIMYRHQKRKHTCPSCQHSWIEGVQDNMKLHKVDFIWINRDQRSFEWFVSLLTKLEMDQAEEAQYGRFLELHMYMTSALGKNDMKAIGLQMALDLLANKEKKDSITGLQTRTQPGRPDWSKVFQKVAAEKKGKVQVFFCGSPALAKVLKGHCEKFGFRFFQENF

[11] = A549 cell viability effects, profiling panel, calcein-AM fluorescence, 48 h, basal (AID 1162); conditions: higher = more signal; further: test concentration not given here
[12] = adipocyte viability effects, profiling panel, cell-based, 3T3-L1 adipocytes, calcein-AM fluorescence, 48 h, basal (AID 1163); conditions: 3T3-L1 adipocytes viability, higher = more signal; further: test concentration not given here
[13] = HepG2 cell viability effects, profiling panel, calcein-AM fluorescence, 48 h, basal (AID 1164); conditions: higher = more signal; further: test concentration not given here
[14] = MM1S cell viability effects, profiling panel, calcein-AM fluorescence, 48 h, basal (AID 1165); conditions: higher = more signal;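 further: viability of MM1S multiple myeloma cells under basal unstimulated conditions; test concentration not given here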
[15] = basal RPMI8226 viability, no added stimulus, profiling panel, cell-based, calcein-AM fluorescence, 48 h, PK04 Diversity Set (AID 1166); conditions: RPMI8226 myeloma viability, higher = more signal;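 further: cells grown under basal conditions without added stimulus; test concentration not given here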
[16] = basal HepG2 mitochondrial membrane potential changes, profiling panel, cell-based, JC-1 fluorescence, 24 h, 100 nL compound (AID 1167); conditions: higher = more signal; further: test concentration not given here
[17] = basal 3T3-L1 adipocyte mitochondrial potential changes, profiling panel, cell-based, JC-1 fluorescence, 3T3-L1 adipocytes, 24 h, 100 nL compound (AID 1168); conditions: JC-1 mitochondrial fluorescence, higher = more signal, called active from +8 up or from −8 down; further: test concentration not given here
[18] = basal RPMI8226 mitochondrial membrane potential changes, profiling panel, cell-based, JC-1 fluorescence, 24 h, 100 nL compound (AID 1169); conditions: RPMI8226 myeloma, JC-1 mitochondrial potential fluorescence, higher = more signal; further: test concentration not given here
[19] = basal MM1S mitochondrial membrane potential changes, profiling panel, cell-based, JC-1 fluorescence, 24 h, 100 nL compound (AID 1170); conditions: higher = more signal; further: test concentration not given here
[20] = A549 lung cancer cell viability effects, profiling panel, resazurin fluorescence, 24 h, PK04 Diversity Set (AID 1171); conditions: higher = more signal, called active from +8 up or from −8 down; further: test concentration not given here

Structure (SMILES)	z-score [1]	composite z-score [2]	z-score [3]	z-score [4]	z-score [5]	z-score [6]	z-score [7]	z-score [8]	z-score [9]	z-score [10]	z-score [11]	z-score [12]	z-score [13]	z-score [14]	z-score [15]	z-score [16]	z-score [17]	z-score [18]	z-score [19]	z-score [20]
COCCOC(=O)N1C(=O)[C@@]2(c3cc(C#CC4=CCCCC4)ccc31)[C@H](c1ccccc1OCCO)N1[C@H](c3ccccc3)[C@H](c3ccccc3)OC(=O)[C@H]1[C@@H]2C(=O)NC[C@H](O)c1ccccc1	-0.801 (inactive)	0.457	1.34 (inactive)	2.19 (inactive)	-1.61 (inactive)	0.703 (inactive)	-0.0585	1.79 (inactive)	0.529 (inactive)	1.81	-1.86	1.44	-0.529	-3.08	-3.9	0.315	2.5 (inactive)	-0.817	-1.07	-1.59 (inactive)
CS(=O)(=O)CCOC(=O)C1=CC(CCCO)=CC(c2ccc(CN3CCCC3)cc2)N(Cc2sc3ccccc3c2Cl)C=C1C(=O)OCCS(C)(=O)=O (stereo not given)	-0.794 (inactive)	0.85	3.35 (inactive)	0.586 (inactive)	0.51 (inactive)	0.428 (inactive)	-0.261	0.44 (inactive)	-0.567 (inactive)	-0.719	0.389	0.958	0.888	-1.59	0.16	2.41	0.0187 (inactive)	-0.544	-0.299	0.328 (inactive)
CCCCCCc1nc(Cc2cc(OC)c(OC)c(OC)c2)cc2c1[Si](C(C)C)(C(C)C)OC2	-0.56 (inactive)	-0.131	0.88 (inactive)	-0.221 (inactive)	0.908 (inactive)	-0.718 (inactive)	0.552	-4.01 (inactive)	-1.88 (inactive)	-5.31	-1.79	0.5	0.0671	-3.02	-4.45	0.785	0.705 (inactive)	-1.06	-0.48	1.64 (inactive)
COCCOC(=O)N1C(=O)[C@@]2(c3ccccc31)[C@H](c1ccc(O)cc1)N1[C@H](c3ccccc3)[C@H](c3ccccc3)OC(=O)[C@H]1[C@@H]2C(=O)N1CCN(c2ncccn2)CC1	0.381 (inactive)	0.412	1.4 (inactive)	0.622 (inactive)	0.113 (inactive)	0.431 (inactive)	0.174	0.964 (inactive)	0.386 (inactive)	1.08	-0.402	1.26	-0.611	-0.62	-0.42	-0.238	-0.685 (inactive)	0.199	0.0293	0.233 (inactive)
O=c1cccc(-c2ccc([N+](=O)[O-])cc2)o1	0.609 (inactive)	-0.241	0.687 (inactive)	-0.129 (inactive)	0.0448 (inactive)	-1.08 (inactive)	0.248	0.304 (inactive)	0.542 (inactive)	0.0589	0.419	0.294	0.273	-0.369	-0.308	0.302	0.543 (inactive)	0.379	-1.01	-0.0447 (inactive)
C[N+](C)(C)CCCCCCNC(=O)[C@@H]1C[C@@H]2C(=O)N3CCC[C@H]3C(=O)N2[C@@H]1c1ccc(O)cc1	0.524 (inactive)	-0.021	1.55 (inactive)	-0.15 (inactive)	-0.72 (inactive)	-0.117 (inactive)	-0.196	-0.425 (inactive)	0.375 (inactive)	-0.233	-0.134	-0.329	-0.526	-0.403	-0.106	-1	-0.362 (inactive)	-0.101	-0.637	1.78 (inactive)
CCCCC(CC)C(O)C1C=CC2C(=O)N(C)C(=O)C2N1Nc1ccccc1 (stereo not given)	-1.34 (inactive)	0.443	0.755 (inactive)	0.916 (inactive)	-0.0492 (inactive)	0.827 (inactive)	-0.778	-1.45 (inactive)	-3.67 (inactive)	-3.2	-0.959	-1.12	-0.195	-0.0591	-0.885	-1.02	-1.03 (inactive)	-0.3	-0.348	-0.83 (inactive)
COC(=O)[C@@]1(Cc2ccc(F)cc2)[C@H]2c3cc(C(=O)N(C)C)n(CCc4ccc(OC)c(Br)c4)c3C[C@H]2CN1C(=O)c1ccccc1	-1.75 (inactive)	1.32	1.89 (inactive)	-1.04 (inactive)	0.746 (inactive)	-1.96 (inactive)	1.24	-3.62 (inactive)	-3.99 (inactive)	-4.26	-2.25	0.0834	-1.42	-3.29	-4.63	-1.68	-0.662 (inactive)	-0.812	-2.89	-2.93 (inactive)
CC(C)N1C(=O)C[C@@](C(=O)O)(c2ccc([N+](=O)[O-])cc2)[C@H]1c1ccc(CO)cc1	1.47 (inactive)	0.188	3.45 (inactive)	0.654 (inactive)	0.415 (inactive)	0.159 (inactive)	0.126	-2.39 (inactive)	0.251 (inactive)	1.02	2.22	-0.246	0.74	0.389	1.1	1.52	0.546 (inactive)	-0.108	0.435	-0.602 (inactive)
